HepG2 viability: counter-screen for TGF-b inhibitors: cytotoxicity in HepG2 cells. HepG2 CAGA-GFP viability, ATP luminescence, 18 h. Potency, µM (series often up to 46.1 µM), inactives show top-dose activity change, negative = cytotoxicity, actives largely listed as cytotoxic. hit rate 0.76% among 410,000; also: potency is read from the fitted curve at half-maximal effect
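HepG2 CAGA-GFP cells (1000/well, DMEM with 1% FBS) received compound, then TGF-beta at 500 pg/mL final, and were incubated 18 hours at 37 degrees C. Viability was read by CellTiter-Glo luminescence. Media-only wells were set as complete cell-killing and DMSO as no toxicity.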
TDP1 block: inhibitors of human tyrosyl-DNA phosphodiesterase TDP1. hit rate 0.28% among 350,000. Q9NUW8. recombinant TDP1, AlphaScreen DNA substrate cleavage. Potency, µM (titrated, usually from 130 µM), for the others: at the highest dose activity change, negative = inhibition, most hits filed as inhibitors. AID 485290; also: potency is read from the fitted curve at half-maximal effect; % is scaled to controls: 0 for no effect and ±100 for the full control effect; nearly all actives have a fitted effect of over 40% in size
Target sequence (Q9NUW8 whole entry, looked up): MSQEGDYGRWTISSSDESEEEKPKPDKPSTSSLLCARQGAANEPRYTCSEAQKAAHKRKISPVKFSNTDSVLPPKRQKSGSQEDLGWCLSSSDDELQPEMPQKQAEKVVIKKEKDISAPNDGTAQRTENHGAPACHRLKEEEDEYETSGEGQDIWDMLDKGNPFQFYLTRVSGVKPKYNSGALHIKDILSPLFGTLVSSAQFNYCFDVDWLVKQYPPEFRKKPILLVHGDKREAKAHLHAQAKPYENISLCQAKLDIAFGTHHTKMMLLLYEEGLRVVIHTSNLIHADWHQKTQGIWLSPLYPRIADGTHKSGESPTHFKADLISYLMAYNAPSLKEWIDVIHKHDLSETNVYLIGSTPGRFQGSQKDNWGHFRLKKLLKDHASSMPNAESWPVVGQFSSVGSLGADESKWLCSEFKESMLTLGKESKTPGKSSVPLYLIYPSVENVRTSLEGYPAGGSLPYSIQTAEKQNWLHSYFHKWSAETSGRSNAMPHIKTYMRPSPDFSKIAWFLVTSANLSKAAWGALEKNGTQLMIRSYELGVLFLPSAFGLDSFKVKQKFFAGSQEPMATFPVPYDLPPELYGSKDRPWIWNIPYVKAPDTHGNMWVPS
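Enzyme-compound mixtures sat 15 min at room temperature, followed by a 5 min reaction with 15 nM final substrate and 10 min with AlphaScreen beads. Recombinant human Tdp1 was used at 1 nM final.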
TDP1 cell noCPT: qHTS for Inhibitors of human tyrosyl-DNA phosphodiesterase 1 (TDP1): qHTS in cells in absence of CPT; DT40 Tdp1-/- hTDP1 cells, no CPT, ATP luminescence, 48 h; Potency, µM (top dose mostly 46.2 µM), for the others: at the highest dose activity change, negative = growth inhibition, hits mostly inhibitors; hit rate 15% among 420,000; also: potency is read from the fitted curve at half-maximal effect; % is scaled to controls: 0 for no effect and ±100 for the full control effect; nearly all actives have a fitted effect of over 55% in size
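Growth kinetics read by CellTiter-Glo luminescence after ≥48 hr at 37 °C. Cells: DT40 Tdp1-/- stably carrying human TDP1, 400 per well, compound exposure in the absence of CPT (DMSO vehicle).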
DT40 TDP1 CPT: DT40-hTDP1 cell growth loss with CPT. chicken DT40 Tdp1-/-;hTDP1 cells + 20 nM CPT, ATP luminescence, 48 h. Potency, µM (highest dose often 46.2 µM), for inactives: at the top dose activity change, negative = growth inhibition, usual class: inhibitors. hit rate 12% among 420,000; also: potency is read from the fitted curve at half-maximal effect; % is scaled to controls: 0 for no effect and ±100 for the full control effect; nearly all actives have a fitted effect of over 55% in size
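Chicken DT40 Tdp1-/- cells stably complemented with human TDP1 were seeded at 400 cells/well in medium containing 20 nM camptothecin, exposed to pin-transferred compounds, and grown at 37 °C for at least 48 hr. Viability was read as ATP luminescence.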
IL1B secr inh: inflammasome signaling inhibition, IL-1 beta readout | THP-1 LPS/ATP IL-1B secretion, AlphaLISA, 16 h; active compounds read low | hit rate 4.7% among 360,000 | AID 743279 | activity change, % at 57.5 µM; in the data active = activity change below about -50%; inconclusive = mostly about -30% to -49%; also: % is scaled to controls: 0 for no effect and ±100 for the full control effect
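Secreted IL-1B measured by AlphaLISA bead assay after 16 h compound exposure of THP-1 cells; compounds (final up to 57.5 uM) added 1 h before LPS (250 ng/mL) and ATP (1.25 mM) stimulation; lower signal means less secretion.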
TGFb inhibitor: blocks TGF-b signaling; HepG2 CAGA-GFP TGF-b/SMAD3 reporter, GFP fluorescence, 18 h; TGF-beta stimulated, 500 pg/mL final; Potency, µM (doses to about 46.1 µM), for inactives: top-dose activity, negative = inhibition, usual class: inhibitors; hit rate 1.2% among 410,000; AID 588855; also: potency is read from the fitted curve at half-maximal effect; % is scaled to controls: 0 for no effect and ±100 for the full control effect; nearly all actives have a fitted effect of over 65% in size
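Smad-responsive CAGA-GFP expression was quantified in HEPG2 cells exposed to compounds and 500 pg/mL final TGF-beta for 18 h at 37 degrees C; unstimulated wells defined full inhibition.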
Numbers without * were called inactive; [ ] = remark or other dose. Most compounds without a hit are left out; they make up all but 19% or so of the library. Unless noted, calls follow the shape of the dose curve; as a rule, active = well fitted curve in the direction sought with a large enough effect; inconclusive = small, poorly fitted or top-dose-only effect, or another doubt; inactive = no such curve, though single readings can be large; an effect the other way counts as inactive or inconclusive.

Results for O=C(Cn1cc(S(=O)(=O)Cc2cccc(Cl)c2)c2ccccc21)NCc1ccccc1Cl ?
HepG2 viability: -45%; TDP1 block: -1%; TDP1 cell noCPT: inconclusive; DT40 TDP1 CPT: inconclusive; TGFb inhibitor: inconclusive

What do the screens show for `CCOC(=O)CSc1nc(C)c(C(C)=O)cc1C(N)=O`?
HepG2 viability: 19%; TDP1 block: -5%; TDP1 cell noCPT: -11%; DT40 TDP1 CPT: 4%; IL1B secr inh: -57*; TGFb inhibitor: 9%

How did Cc1cnc(C(=O)OCC(=O)Nc2cc(Cl)ccc2C#N)cn1 do in these assays?
HepG2 viability: 1%; TDP1 block: 1%; TDP1 cell noCPT: -10%; DT40 TDP1 CPT: 6%; IL1B secr inh: 7; TGFb inhibitor: 17%

How did Cc1ccc(OCc2cc(C(=O)N3CCCCCCC3)no2)cc1C do in these assays?
HepG2 viability: -18%; TDP1 block: -7%; TDP1 cell noCPT: 5%; DT40 TDP1 CPT: -18%; IL1B secr inh: -15; TGFb inhibitor: -7%

What do the screens show for `Cc1ccc(N2CCN(S(=O)(=O)c3ccc4oc(=O)c5ncn(C)c5c4c3)CC2)c(C)c1`?
HepG2 viability: -2%; TDP1 block: 6%; TDP1 cell noCPT: inconclusive; DT40 TDP1 CPT: -10%; TGFb inhibitor: -2%

Results for COC(=O)[C@H](COC(C)(C)C)NC(=O)O[C@@H]1C(=O)c2ccc(OC)cc2O[C@H]1c1cccc(C(F)(F)F)c1 ?
TDP1 block: 3%

What do the screens show for `Cc1ccc(-c2noc(CCC(=O)NCC3CCN(Cc4cccc(C)c4)CC3)n2)cc1`?
HepG2 viability: -14%; TDP1 block: 7%; TDP1 cell noCPT: inconclusive; DT40 TDP1 CPT: 18µM*; IL1B secr inh: -67*; TGFb inhibitor: 0%

What do the screens show for `O=CC(=O)c1ccccc1`?
HepG2 viability: -29%; TDP1 block: 1%; TDP1 cell noCPT: 16µM*; DT40 TDP1 CPT: inconclusive; IL1B secr inh: 82; TGFb inhibitor: -9%

What do the screens show for `CC(C)CNc1ncnc2onc(-c3ccc(Cl)cc3)c12`?
HepG2 viability: 0%; TDP1 block: 4%; TDP1 cell noCPT: -25%; DT40 TDP1 CPT: -27%; TGFb inhibitor: 4%

What do the screens show for `CCCCC(=O)N(C)c1c(C)nc2ccc(C(=O)N3CCN(C(=O)c4ccco4)CC3)cn12`?
HepG2 viability: 1%; TDP1 cell noCPT: -13%; DT40 TDP1 CPT: -23%; IL1B secr inh: -54*; TGFb inhibitor: 7%

What do the screens show for `O=C1[C@@H](Oc2ccccc2)[C@@H](c2ccncc2)N1c1ccccc1`?
HepG2 viability: -20%; TDP1 cell noCPT: 18µM*; DT40 TDP1 CPT: inconclusive; IL1B secr inh: -18; TGFb inhibitor: inconclusive

How did Cc1cc2c(cc1C)N(Cc1ccc(Cl)cc1)C1=NCCCN12 do in these assays?
HepG2 viability: -85%; TDP1 cell noCPT: 5.2µM*; DT40 TDP1 CPT: 2.6µM*; TGFb inhibitor: inconclusive

How did COc1cc2[nH]c(=O)n(CCCC(=O)N3CCN(c4cccc(C(F)(F)F)c4)CC3)c(=O)c2cc1OC do in these assays?
HepG2 viability: -1%; TDP1 block: 6%; TDP1 cell noCPT: 2.3µM*; DT40 TDP1 CPT: 4.6µM*; TGFb inhibitor: -1%

Results for c1ccc(CN2CCN(C(c3ccccc3)c3nnnn3Cc3ccccc3)CC2)cc1 (centres undefined) ?
HepG2 viability: -29%; TDP1 block: 1%; TDP1 cell noCPT: 18µM*; DT40 TDP1 CPT: inconclusive; IL1B secr inh: -58*; TGFb inhibitor: inconclusive

What do the screens show for `CCOc1ccccc1NC(=O)Cn1c(=O)oc2cc(S(=O)(=O)NCc3ccccc3)ccc21`?
HepG2 viability: -8%; TDP1 block: 1%; TDP1 cell noCPT: inconclusive; DT40 TDP1 CPT: 13µM*; TGFb inhibitor: 0%

Results for Cc1ccc(Sc2cc(C(=O)NCCCN(C)C)c3ccccc3n2)cc1 ?
HepG2 viability: -14%; TDP1 cell noCPT: inconclusive; DT40 TDP1 CPT: -11%; IL1B secr inh: -69*; TGFb inhibitor: 10%

What do the screens show for `CCOc1ccc(C(NC(=O)CC)c2c(O)ccc3ccccc23)cc1` (centres undefined)?
HepG2 viability: -3%; TDP1 block: 3%; TDP1 cell noCPT: inconclusive; DT40 TDP1 CPT: -82%; IL1B secr inh: 5; TGFb inhibitor: inconclusive

What do the screens show for `Cc1oc(-c2ccccc2)nc1CS(=O)CC(=O)NC1CCCC1` (centres undefined)?
HepG2 viability: -2%; TDP1 cell noCPT: -15%; DT40 TDP1 CPT: 1%; IL1B secr inh: 12; TGFb inhibitor: 4%

How did Cn1c(=O)c(-c2ccc(Cl)cc2)nc2cnc(Oc3ccccc3)nc21 do in these assays?
TDP1 cell noCPT: -15%; DT40 TDP1 CPT: 3%

How did CC(C)(C)OC(=O)N1CCC[C@H]1c1nnc(SCc2ccccc2Cl)o1 do in these assays?
HepG2 viability: -2%; TDP1 block: -4%; TDP1 cell noCPT: inconclusive; DT40 TDP1 CPT: inconclusive; IL1B secr inh: 0; TGFb inhibitor: inconclusive

What do the screens show for `CCCNC(=O)CSc1nc2ccc(OCC)cc2s1`?
HepG2 viability: 5%; TDP1 block: 1%; TDP1 cell noCPT: -11%; DT40 TDP1 CPT: -3%; IL1B secr inh: 0; TGFb inhibitor: 6%

What do the screens show for `O=C(CCN1CCN(C(c2ccccc2)c2ccccc2)CC1)N/N=C/c1ccc(O)cc1O`?
HepG2 viability: -34%; TDP1 block: 11%; TDP1 cell noCPT: 5.2µM*; DT40 TDP1 CPT: 6.5µM*; IL1B secr inh: 82; TGFb inhibitor: -14%

How did Cc1ccc(S(=O)(=O)/N=C2/NC(=O)/C(=C/c3cccnc3)S2)cc1 do in these assays?
HepG2 viability: 29%; TDP1 block: 5%; TDP1 cell noCPT: 29µM*; DT40 TDP1 CPT: inconclusive; IL1B secr inh: -3; TGFb inhibitor: 13%

Results for O=C1N=C2SCCN2/C1=C\c1ccc(Cl)cc1 ?
HepG2 viability: -28%; TDP1 block: 2%; TDP1 cell noCPT: inconclusive; DT40 TDP1 CPT: -28%; IL1B secr inh: -68*; TGFb inhibitor: 0%

How did CC(C)C[C@H](NC(=O)c1[nH]cnc1C(=O)N[C@@H](C)C(=O)OC(C)(C)C)C(=O)OCc1ccccc1 do in these assays?
HepG2 viability: -72%; TDP1 block: 6%; TDP1 cell noCPT: 16µM*; DT40 TDP1 CPT: inconclusive; IL1B secr inh: -16; TGFb inhibitor: inconclusive

What do the screens show for `Cc1cc2c3c(c1)C(C)(c1ccccc1)CC(C)(C)N3C(=O)C21C(C#N)=C(N)OC2=C1C(=O)CC(C)(C)C2` (centres undefined)?
HepG2 viability: -109%; TDP1 block: 11%; TDP1 cell noCPT: 23µM*; DT40 TDP1 CPT: 21µM*; IL1B secr inh: inconclusive; TGFb inhibitor: inconclusive

Screening data deposited in PubChem by National Center for Advancing Translational Sciences (NCATS).
